# Tests used:
# Details in all cases: Compound concentration 20.0 uM
# [1] = target: Tyrosine-protein kinase ABL1 (Homo sapiens) (UniProt P00519)
# [2] = target: Bromodomain-containing protein 4 (Homo sapiens) (UniProt O60885)
# [3] = target: Cyclin-dependent kinase 2 (Homo sapiens) (UniProt P24941)
# [4] = target: Casein kinase I isoform delta (Homo sapiens) (UniProt P48730)
# [5] = target: Glycogen synthase kinase-3 beta (Homo sapiens) (UniProt P49841)
# [6] = target: Mitogen-activated protein kinase 1 (Homo sapiens) (UniProt P28482)
# Sequence of Mitogen-activated protein kinase 1 (Homo sapiens) (P28482 whole entry): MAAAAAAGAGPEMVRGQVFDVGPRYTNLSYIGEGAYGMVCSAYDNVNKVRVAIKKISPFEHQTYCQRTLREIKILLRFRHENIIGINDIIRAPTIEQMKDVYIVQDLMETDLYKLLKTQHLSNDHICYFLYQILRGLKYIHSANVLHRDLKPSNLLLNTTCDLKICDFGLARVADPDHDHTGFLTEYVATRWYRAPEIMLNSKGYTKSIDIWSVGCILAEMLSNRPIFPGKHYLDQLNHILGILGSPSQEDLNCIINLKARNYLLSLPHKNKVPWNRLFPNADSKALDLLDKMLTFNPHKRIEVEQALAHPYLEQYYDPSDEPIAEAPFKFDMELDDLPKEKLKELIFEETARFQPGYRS
# [7] = target: T1, Aurora kinase A (Homo sapiens) (UniProt O14965)
# T1 sequence (whole entry): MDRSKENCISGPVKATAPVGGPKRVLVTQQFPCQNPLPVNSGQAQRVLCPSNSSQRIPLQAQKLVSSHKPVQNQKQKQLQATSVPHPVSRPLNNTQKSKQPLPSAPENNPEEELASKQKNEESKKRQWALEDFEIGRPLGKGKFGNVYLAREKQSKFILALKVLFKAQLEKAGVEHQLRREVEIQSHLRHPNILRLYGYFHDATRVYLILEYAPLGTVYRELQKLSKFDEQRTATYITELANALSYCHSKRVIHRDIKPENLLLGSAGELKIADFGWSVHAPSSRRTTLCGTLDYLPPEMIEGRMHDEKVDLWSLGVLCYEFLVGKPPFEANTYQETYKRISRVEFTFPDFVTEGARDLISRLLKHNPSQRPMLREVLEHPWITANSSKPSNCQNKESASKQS
# [8] = target: T2, Transcription intermediary factor 1-alpha (Homo sapiens) (UniProt O15164)
# T2 sequence (whole entry): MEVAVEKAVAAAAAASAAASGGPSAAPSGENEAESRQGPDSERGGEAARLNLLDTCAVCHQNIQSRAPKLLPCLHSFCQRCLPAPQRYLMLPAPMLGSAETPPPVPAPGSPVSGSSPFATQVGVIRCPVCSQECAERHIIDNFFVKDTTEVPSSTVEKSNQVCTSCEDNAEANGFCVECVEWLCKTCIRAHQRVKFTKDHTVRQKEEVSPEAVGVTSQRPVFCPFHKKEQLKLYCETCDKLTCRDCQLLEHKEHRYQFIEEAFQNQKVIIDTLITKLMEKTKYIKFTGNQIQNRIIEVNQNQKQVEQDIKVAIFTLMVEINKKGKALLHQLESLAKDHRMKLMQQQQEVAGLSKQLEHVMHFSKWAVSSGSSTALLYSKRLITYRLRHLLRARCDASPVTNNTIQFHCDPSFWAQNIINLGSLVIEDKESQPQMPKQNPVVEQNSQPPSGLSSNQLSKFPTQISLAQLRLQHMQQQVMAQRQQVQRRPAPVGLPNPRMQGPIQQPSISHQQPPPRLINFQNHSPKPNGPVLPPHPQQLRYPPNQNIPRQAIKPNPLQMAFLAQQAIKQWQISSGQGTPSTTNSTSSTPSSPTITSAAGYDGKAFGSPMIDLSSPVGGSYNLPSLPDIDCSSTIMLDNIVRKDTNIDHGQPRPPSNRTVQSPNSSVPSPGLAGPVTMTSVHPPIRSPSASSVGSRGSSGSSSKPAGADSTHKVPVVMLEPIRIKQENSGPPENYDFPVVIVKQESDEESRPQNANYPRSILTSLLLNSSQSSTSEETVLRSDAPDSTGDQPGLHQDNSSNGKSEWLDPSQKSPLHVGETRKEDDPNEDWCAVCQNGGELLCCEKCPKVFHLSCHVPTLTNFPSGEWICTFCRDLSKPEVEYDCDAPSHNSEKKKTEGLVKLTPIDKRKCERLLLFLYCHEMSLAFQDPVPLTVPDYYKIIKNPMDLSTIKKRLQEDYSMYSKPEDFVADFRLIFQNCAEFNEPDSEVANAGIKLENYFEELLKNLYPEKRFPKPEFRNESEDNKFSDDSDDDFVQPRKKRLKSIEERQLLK
# Sequence of Casein kinase I isoform delta (Homo sapiens) (P48730 whole entry, looked up, canonical isoform): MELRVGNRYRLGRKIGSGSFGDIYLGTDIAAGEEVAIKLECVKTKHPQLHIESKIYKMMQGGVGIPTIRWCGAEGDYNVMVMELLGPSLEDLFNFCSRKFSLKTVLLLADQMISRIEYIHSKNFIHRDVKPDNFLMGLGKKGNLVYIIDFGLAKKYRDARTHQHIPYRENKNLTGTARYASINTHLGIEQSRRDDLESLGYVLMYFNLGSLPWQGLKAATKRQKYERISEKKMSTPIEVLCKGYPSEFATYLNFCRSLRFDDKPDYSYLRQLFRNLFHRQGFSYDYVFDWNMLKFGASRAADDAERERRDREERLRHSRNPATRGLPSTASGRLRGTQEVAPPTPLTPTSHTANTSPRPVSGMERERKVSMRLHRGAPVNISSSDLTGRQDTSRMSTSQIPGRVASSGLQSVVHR
# Sequence of Tyrosine-protein kinase ABL1 (Homo sapiens) (P00519 whole entry): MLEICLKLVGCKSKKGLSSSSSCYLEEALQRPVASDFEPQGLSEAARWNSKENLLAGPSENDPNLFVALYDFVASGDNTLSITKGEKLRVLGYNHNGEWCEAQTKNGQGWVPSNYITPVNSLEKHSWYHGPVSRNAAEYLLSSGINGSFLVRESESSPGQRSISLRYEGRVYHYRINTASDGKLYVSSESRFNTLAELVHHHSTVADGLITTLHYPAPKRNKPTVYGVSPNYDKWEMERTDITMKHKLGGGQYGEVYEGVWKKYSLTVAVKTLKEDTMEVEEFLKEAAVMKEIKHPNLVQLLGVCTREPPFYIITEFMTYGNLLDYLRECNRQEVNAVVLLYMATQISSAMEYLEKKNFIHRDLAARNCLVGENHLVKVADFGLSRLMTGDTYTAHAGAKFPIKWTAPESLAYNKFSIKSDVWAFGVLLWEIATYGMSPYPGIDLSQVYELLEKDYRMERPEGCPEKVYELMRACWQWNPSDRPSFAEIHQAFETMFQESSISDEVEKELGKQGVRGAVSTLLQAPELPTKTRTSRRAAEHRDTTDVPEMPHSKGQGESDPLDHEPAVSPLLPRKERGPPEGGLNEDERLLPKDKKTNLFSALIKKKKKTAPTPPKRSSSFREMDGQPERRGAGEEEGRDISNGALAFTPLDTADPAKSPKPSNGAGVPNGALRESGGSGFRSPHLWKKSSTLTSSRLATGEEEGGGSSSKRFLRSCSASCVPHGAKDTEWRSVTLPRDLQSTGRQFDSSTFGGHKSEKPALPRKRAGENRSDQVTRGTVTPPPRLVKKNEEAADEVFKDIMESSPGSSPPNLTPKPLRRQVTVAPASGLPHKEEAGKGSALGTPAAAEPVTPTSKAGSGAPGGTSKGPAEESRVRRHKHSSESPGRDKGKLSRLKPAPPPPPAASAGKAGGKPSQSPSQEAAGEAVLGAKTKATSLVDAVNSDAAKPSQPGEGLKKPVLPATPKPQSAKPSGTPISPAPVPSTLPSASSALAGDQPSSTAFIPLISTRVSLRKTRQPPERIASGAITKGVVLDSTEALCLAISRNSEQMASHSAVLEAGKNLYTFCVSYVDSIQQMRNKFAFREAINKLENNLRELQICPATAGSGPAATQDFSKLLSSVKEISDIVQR
# Sequence of Glycogen synthase kinase-3 beta (Homo sapiens) (P49841 whole entry, looked up): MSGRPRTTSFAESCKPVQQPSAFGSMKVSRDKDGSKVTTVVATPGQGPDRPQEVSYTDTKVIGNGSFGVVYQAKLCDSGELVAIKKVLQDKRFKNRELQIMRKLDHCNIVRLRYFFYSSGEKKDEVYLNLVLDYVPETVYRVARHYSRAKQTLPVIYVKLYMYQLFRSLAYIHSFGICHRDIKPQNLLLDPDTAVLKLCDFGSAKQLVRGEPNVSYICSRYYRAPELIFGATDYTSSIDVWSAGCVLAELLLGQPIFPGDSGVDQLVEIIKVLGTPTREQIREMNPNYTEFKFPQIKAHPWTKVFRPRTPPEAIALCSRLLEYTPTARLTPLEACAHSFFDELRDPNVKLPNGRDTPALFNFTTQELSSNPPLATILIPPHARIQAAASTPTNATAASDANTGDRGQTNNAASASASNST
Structure (SMILES),ΔTm [1] [°C],ΔTm [2] [°C],ΔTm [3] [°C],ΔTm [4] [°C],ΔTm [5] [°C],ΔTm [6] [°C],ΔTm [7] [°C],ΔTm [8] [°C]
O=C(CN1CCN(C(=O)c2ccco2)CC1)Nc1cc(C(F)(F)F)ccc1Cl,0.19,2.01,0.06,-0.11,-0.95,0.07,-1.45,0.51
Cn1c(=O)cc(N2CCC[C@@H](N)C2)n(Cc2ccccc2C#N)c1=O,0.31,2.27,1.07,-0.43,0.02,0.02,-1.58,0.69
Cc1cc(Cn2c(=O)n(Cc3cnc(C)s3)c(=O)c3cc(S(=O)(=O)NC4(C)CC4)ccc32)n(C)n1,0.2,-4.6,0.24,0.39,-0.6,0.1,-3.34,-1.26
C[C@H](NC(=O)c1cn(C2(C#N)CC2)cn1)C(=O)Nc1nc(-c2cccc(-c3ccn(C)n3)c2)cs1,0.58,-1.99,0.19,0.61,-0.01,-0.23,1.33,-0.79
Nc1ccccc1NC(=O)c1ccc(CNC(=O)OCc2cccnc2)cc1,0.63,-1.69,0.81,0.33,-0.75,0.21,0.05,-1.42
CC1(C)Cn2nc(-c3ccc(F)cn3)c(-c3ccnc4[nH]ncc34)c2CO1,2.43,-1.54,0.09,9.16,-1.21,-0.48,-0.55,-1.54
CS(=O)(=O)N1CCN(C(=O)c2cnc3ccc(F)cc3c2N2CCC(C#N)(c3ccccc3)CC2)CC1,0.43,-2.17,-0.17,0.48,0.47,-0.62,-0.82,0
CCCCCCCC(=O)N[C@H](CN1CCCC1)[C@H](O)c1ccc2c(c1)OCCO2,0.07,-0.36,-0.06,-0.32,-0.11,0.14,-1.58,-0.39
COc1cccc(Nc2c(C(N)=O)cnc3c(C)cc(S(=O)(=O)c4cccc(C(=O)N(C)C)c4)cc23)c1,0.62,-2.14,0.36,-0.04,0.04,0.14,-0.98,-0.26
COc1ncc(C)c(-c2ccc3c(c2)[nH]c(=O)c2cnn([C@H]4CCOC4)c23)c1C,1.31,-3.36,-0.21,-0.26,0.55,-0.06,-2.59,-0.98
COCCOCCn1nc2c(c1C)-c1c(Cl)ccc3c1c(C)c(C(=O)O)n3CCCOc1cc(cc3c(F)c(Cl)ccc13)CCc1cc(nn1C)CSC2,-1.69,-3.74,-3.85,-0.76,0,-1.31,0.82,-3.03
C[C@H]1CO[C@@H]2Cn3cc(C(=O)NCc4ccc(F)cc4F)c(=O)c(O)c3C(=O)N12,0.13,-2.15,0.09,-0.04,-0.88,0.4,-0.95,0.47
Cc1cc(C(=O)N2CCN(C3CN(C(=O)c4ccc(-c5ccccc5)cc4)C3)CC2)no1,0.78,-2.08,-0.01,0.33,0,0.28,0,-0.09
Cc1cc(C)cc(Oc2ccc(CNC(=O)[C@H](C)N)cc2C)c1,1.83,-1.81,0.25,0.15,-1.22,-0.21,-0.6,-1.58
N#Cc1cccnc1N1CCN(C(=O)c2cccc(Cc3n[nH]c(=O)c4ccccc34)c2)CC1,0.57,-2.92,0.15,0.14,-0.23,0.24,-2.06,-0.96
CC(=O)N[C@@H](Cc1ccc(O)cc1)C(=O)N[C@H](C(=O)N[C@@H](C)C(=O)N[C@@H](CC(=O)O)C(=O)COC(=O)c1c(C)cccc1C)C(C)C,0.26,-2.81,0.14,0.17,-0.23,-0.06,-0.54,-0.84
O=C(C[C@@H](C(F)F)n1ccc(F)n1)N1CCC(O)(Cn2cnc3c(cnn3-c3ccc(F)cc3)c2=O)CC1,0.8,-3.01,0.2,0.03,-0.6,0.27,-2.33,1.94
COC[C@H](NC(=O)c1ccn(S(C)(=O)=O)c1)C(=O)Nc1nc(-c2cccc(-c3ccn(C)n3)c2)cs1,0.67,-0.81,0.17,0.35,-3.25,0.35,-2.2,-1.12
C[C@@H](COCCC(=O)N1CCN(c2ncc(C(F)(F)F)cn2)CC1)Nc1cn[nH]c(=O)c1C(F)(F)F,0.66,-3.06,-0.01,-0.13,0,0.21,-2.44,-0.58
N[C@@H](CCCCNC(=O)OCc1ccc([N+](=O)[O-])cc1)C(=O)N1CCCC1,0.09,-2.69,0.15,-0.16,-0.58,0.13,-1.1,-0.07
O=C(Nc1c[nH]nc1C(=O)NC1CCNCC1)c1cc(F)cc(F)c1,0.13,-1.86,1.26,1.02,13.9,-0.13,-0.72,-0.9
O=c1[nH]ccc2cc(F)c(NS(=O)(=O)c3ccc(N4CC[C@@H](O)C4)s3)cc12,0.78,-1.78,0.35,0.39,-0.79,0.11,-0.16,-0.69
C[C@@H]1CN(Cc2ncccn2)C[C@H]1c1nc2c(cnn2C2CCOCC2)c(=O)[nH]1,0.63,-2.54,0.17,-0.3,0.32,0.24,-2.46,0.61

# Reference: ChEMBL document CHEMBL5724796, “Tm Shift (DSF) assay results for EUbOPEN Chemogenomics Library” (2024)
